Compound activity from PubChem.
Rab9 prom act = activators of Rab9 promoter; Huh7 Rab9 promoter-luciferase reporter, luminescence, 24 h; Potency, µM (doses to about 9.22 µM), inactives show at the highest dose activation, negative = inhibition, actives largely listed as activators; actives 2.8% (n = 320,000); note: % of control where 0% means no effect; nearly all actives have a fitted effect of over 60% in size
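Quantitative HTS format; Huh7 Rab9-luciferase reporter cells (1500/well) receive compound 2 h post-plating, incubate 24 h at 37 °C, then get luciferase reagent for 10 min before luminescence reading.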
SMN2 splice up = SMN2 splice variant enhancement; HEK293 SMN2-luciferase splicing reporter, luminescence, 30-36 h; Potency, µM (titrated, usually from 46.1 µM), for the others: at the highest dose activity change, positive = activation, usual class: activators; actives 2.8% (n = 210,000); AID 1458; note: % of control where 0% means no effect; nearly all actives have a fitted effect of over 55% in size
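HEK293 cells carry an SMN2 […]–luciferase reporter in which exon 7 inclusion puts luciferase in frame. Cells were plated 10-12 h before compound addition, then incubated 30-36 h at 37C. ONE-Glo luminescence was read; sodium butyrate at 4.5 mM final served as control.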
FLuc modulator = inhibits or activates purified firefly luciferase, miR-21 counter-screen; P08659; purified FLuc, Km substrates, luminescence inhibition; actives 6.9% (n = 360,000); Potency, µM (top dose mostly 57.5 µM), inactives show at the highest dose activity change, negative = inhibition, hits mostly inhibitors;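 note: plate controls were vehicle for no effect and reference inhibitor for full effect; nearly all actives have a fitted effect of over 55% in size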
Target sequence (P08659 whole entry, looked up): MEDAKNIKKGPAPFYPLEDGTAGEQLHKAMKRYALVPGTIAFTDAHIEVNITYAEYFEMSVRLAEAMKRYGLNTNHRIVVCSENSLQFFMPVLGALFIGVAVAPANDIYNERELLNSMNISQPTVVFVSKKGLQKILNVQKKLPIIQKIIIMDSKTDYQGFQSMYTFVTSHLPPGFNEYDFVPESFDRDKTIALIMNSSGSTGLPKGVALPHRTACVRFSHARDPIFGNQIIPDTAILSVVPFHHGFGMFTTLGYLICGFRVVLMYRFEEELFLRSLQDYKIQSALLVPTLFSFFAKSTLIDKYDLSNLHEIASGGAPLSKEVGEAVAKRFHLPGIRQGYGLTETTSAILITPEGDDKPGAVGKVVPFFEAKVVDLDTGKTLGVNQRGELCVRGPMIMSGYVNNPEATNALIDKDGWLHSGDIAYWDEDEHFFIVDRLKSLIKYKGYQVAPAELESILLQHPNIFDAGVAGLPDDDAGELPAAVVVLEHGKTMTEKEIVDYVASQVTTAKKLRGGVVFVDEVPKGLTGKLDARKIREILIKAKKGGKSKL
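Biochemical qHTS of compounds, final roughly 60 µM downward over six points, against 10 nM purified firefly luciferase using Km concentrations of substrates (10 uM D-luciferin, 10 uM ATP) in Tris acetate pH 7.5 buffer; luminescence output.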
NPC1 promoter act = activators of NPC1 promoter. actives 2.4% (n = 320,000). Potency, µM (top dose mostly 9.22 µM), inactives show at the top dose activation, most hits filed as activators. AID 485313. Huh7 NPC1 promoter luciferase reporter, 24 h; note: % of control where 0% means no effect; nearly all actives have a fitted effect of over 60% in size
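Huh7 reporter cells (NPC1 promoter driving luciferase) are dosed with compound for 24 h at 37 °C, 5% CO2; luciferase detection reagent is then added and luminescence measured after 10 min at ambient temperature.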
ELG1 genotoxic = genotoxicity induction in ELG1-luciferase HEK293T cells; HEK293T ELG1-luciferase reporter, luminescence, 16 h; Potency, µM (highest dose often 46 µM), for the others: top-dose activity change, positive = activation, usual class: activators; actives 1.3% (n = 330,000); note: % of control where 0% means no effect; nearly all actives have a fitted effect of over 60% in size
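Genotoxic stress is detected as increased luminescence from luciferase-tagged ELG1 in HEK293T cells, measured with ONE-Glo after a 16 hr treatment at 37 °C.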
KinaseGlo FLuc = Kinase-Glo luciferase inhibition (counter-screen); Q27757; Kinase-Glo luciferase, ATP luminescence, 8 min; Potency, µM (series often up to 38.3 µM), inactives show top-dose activity change, negative = inhibition, usual class: inhibitors; actives 0.28% (n = 200,000); AID 1379; note: % is set by controls: 0 for no effect and ±100 for the full control effect; nearly all actives have a fitted effect of over 60% in size
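Kinase-Glo luciferase light output from ATP and luciferin was measured with 10 uM ATP, within the enzyme's linear range. Buffer: 50 mM imidazole pH 7.2, 50 mM KCl, 7 mM MgCl2, 0.01% Tween 20, 0.05% BSA; luminescence read after 8 min at ambient temperature.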
The depositor's hits bear a star; ? = inconclusive; . = not tested or not shown; [ ] = another dose, or the depositor's remark. In the library only some 7.3% were active in any assay of this set; here they are far more common. Calls come from the whole dose curve; as a rule, active = well fitted curve in the direction sought with a large enough effect; inconclusive = small, poorly fitted or top-dose-only effect, or another doubt; inactive = no such curve, though single readings can be large; an effect the other way counts as inactive or inconclusive. Potency is the fitted concentration of half-maximal effect.

SMILES	Rab9 prom act	SMN2 splice up	FLuc modulator	NPC1 promoter act	ELG1 genotoxic	KinaseGlo FLuc
CCOc1ccc(-c2nc3c(c(SCC(=O)N4CCCCC4)n2)Cc2cc(C)ccc2O3)cc1	.	1.3%	1.4%	.	.	.
N/C(=N\OC(=O)CCCOc1ccccc1)c1ccccn1	9.4%	3.3%	16.9µM*	5.0%	10.3%	0.2%
CC(=O)c1ccc(N2CCN(c3ncnc4c3cnn4-c3cc(Cl)ccc3C)CC2)cc1	.	.	-3.9%	.	.	.
COc1cc(/C=N/Nc2nc(Nc3ccccc3)nc(-n3nc(C)cc3C)n2)cc(OC)c1OC	2.8%	-7.4%[1.84 µM]	2.69µM*	13.8%	-15.6%	-1.5%
c1ccc2sc(-c3ccncc3)nc2c1	2.82µM*	.	15.1µM*	3.16µM*	?	.
Nc1cccc(C(=O)Nc2ccc3nc(-c4cccnc4)[nH]c3c2)c1	0.1%	-2.5%	?	-2.1%	0.1%	-6.0%
CCc1ccc2c(c1)C1(NN=C(c3ccc(C)cc3)S1)C(=O)N2 (stereo unspecified)	-1.6%	-45.1%	26.9µM*	-2.1%	?	-2.9%
O=C(CCl)Nc1ccc(N=Nc2ccccc2)cc1	26.8%	-25.8%	6.01µM*	20.7%	-17.3%	-1.4%
CCOc1ccccc1N1CC(c2nc3ccccc3n2CCCOc2ccccc2OC)CC1=O (stereo unspecified)	.	22.6%	16.9µM*	.	.	.
CCOC(=O)CSc1nc(-c2ccc(OC)cc2)ns1	0.6%	29.3%	23.9µM*	-1.5%	-0.5%	2.4%
Cn1cccc1/C=C1\SC(=Nc2ccc(O)cc2)NC1=O	-6.2%	.	?	22.8%	16.4µM*	.
Cc1ccc(Cl)cc1N1CCN(C(=O)c2ccc3c(c2)N(Cc2ccccc2F)C(=O)c2ccccc2S3(=O)=O)CC1	.	-1.6%	0.6%	.	.	.
COCCNC(=O)/C(C#N)=C/c1cc(C)n(-c2ccc(C)cc2)c1C	1.58µM*	.	0.953µM*	1.58µM*	4.11µM*	-7.2%
COc1cc(C2C(=O)c3ccccc3C2=O)ccc1O	-0.1%	.	23.9µM*	-0.2%	7.7%	.
Cc1ccccc1CNC(=O)c1ccc(Cn2c(SCc3ccccc3)nc3cccnc32)cc1	.	.	2.69µM*	.	.	.
COc1ccc2cc3c(N)c(C(=O)NCc4ccco4)sc3nc2c1	2µM*	12.6µM*	6.01µM*	?	14.9%	3.0%
Cc1nc(-c2cccc(NC(=O)c3ccc(-n4nccc4C)cc3)c2)cs1	10.0%	.	4.78µM*	12.2%	-7.6%	.
CCOc1ccccc1NC(=S)NC(=O)c1ccco1	3.5%	.	?	-0.4%	1.3%	.
CN(CC(=O)Nc1ccccc1Cl)C(=O)c1cccc(S(=O)(=O)N2CCN(c3ccc(F)cc3)CC2)c1	2.24µM*	.	3.38µM*	1.41µM*	1.83µM*	.
N/C(=N\OC(=O)c1ccc(Cl)c(Cl)c1)c1ccccn1	4.47µM*	14.1µM*	0.757µM*	3.16µM*	?	-12.2%
CC(=O)[C@]1(O)CC[C@@H]2[C@H]3C[C@@H](C)C4=CC(=O)CC[C@@]4(C)C3[C@@H](O)C[C@]21C (stereo partly specified)	.	5.1%[9.22 µM]	.	.	.	-4.8%[7.66 µM]
C/C(=N\NC(=O)COc1ccccc1)c1ccc(O)cc1	20.7%	.	?	17.6%	9.0%	-0.6%
O=C(NNC(=S)NC(=O)c1ccccc1)c1ccc(O)cc1	-2.4%	.	3.2%	-3.3%	-7.8%	.
O=C(CC(c1cccs1)N1Cc2ccccc2C1=O)Nc1cccc(F)c1 (stereo unspecified)	.	.	-4.2%	.	.	.
CC(=O)c1cccc(NC(=O)c2cc(-c3ccc4c(c3)OCCO4)on2)c1	.	.	0.151µM*	.	.	.
SMILES	Rab9 prom act	SMN2 splice up	FLuc modulator	NPC1 promoter act	ELG1 genotoxic	KinaseGlo FLuc
CCCCOc1ccc(C(=O)Nc2ccc(SC(F)F)cc2)cc1OC	-2.0%	-6.0%	-17.9%	0.5%	2.7%	0.3%
CCN(CC)S(=O)(=O)c1cccc(-c2nnc(SCc3nc4ccccc4s3)o2)c1	?	-45.1%	15.1µM*	13.9%	2.5%	-0.3%
CCOC(=O)c1c(C)[nH]c(C)c1S(=O)(=O)N1CCC(C(=O)Nc2ccccc2CC)CC1	.	.	-7.2%	.	.	.
COc1ccccc1C(=O)Nc1ccc2c(c1)OCO2	2.51µM*	17.9%	13.5µM*	?	14.6µM*	-28.9%
O=C1CC(c2ccccc2)Oc2cc(O)cc(O)c21 (stereo unspecified)	14.3%	.	16.9µM*	20.7%	?	.
CCOc1cc(/C=N/Nc2nc3ccccc3[nH]2)cc(Br)c1OCC(=O)N(C)C	-0.4%	-82.2%	23.9µM*	-0.4%	-15.1%	-1.4%
Cc1cccc(Cn2c(SCc3ccc(C(=O)NCc4cccs4)cc3)nc3cccnc32)c1	.	.	-15.2%	.	.	.
COc1ccc(-c2nc(CSCC(=O)NCc3ccc4c(c3)OCO4)c(C)o2)cc1	0.7%	-16.6%	26.9µM*	-1.0%	-5.9%	16.8%
O=S(=O)(Nc1ccc2c(c1)OCCO2)c1cccs1	4.5%	1.2%	?	1.6%	7.31µM*	-0.5%
COc1ccc(-c2cc(C(=O)Oc3ccc(C#N)cc3)no2)cc1	.	.	-9.0%	.	.	.
COc1cc(NC(=O)c2cccs2)cc(OC)c1	?	14.7%	?	24.1%	10.0%	-2.5%
COc1ccc(Cl)cc1NC(=O)Cn1c(=O)n2nc(-c3ccccc3)nc2c2ccccc21	.	-10.8%	0.0%	.	.	.
c1ccc(-c2nc(N3CCN(c4ccccc4)CC3)nc(-n3ccnc3)n2)cc1	-0.3%	.	1.6%	-8.3%	-9.7%	.
C=Cc1c(C)/c2[n-]/c1=C\c1[n-]c(c(CC)c1C)/C=c1\[n-]c3c(c1C)C(=O)C(C(=O)[O-])C=3c1[n-]c(c(C)c1CCC(=O)[O-])\C=2.[Cu].[Na+].[Na+] (stereo unspecified)	.	-16.8%	.	.	.	-29.4%
COC(=O)C1=CN(c2ccc(OC)cc2)C=C(C(=O)OC)C1c1ccc(C)c([N+](=O)[O-])c1	-9.5%	-12.4%	2.9%	-8.1%	-0.3%	0.6%
COc1ccc(-c2noc(CCC(=O)Nc3cc(Cl)c(OC)cc3OC)n2)cc1	-0.5%	1.9%	8.49µM*	-0.3%	?	2.7%
O=C(c1cc(-c2ccccc2)on1)N1CCN(Cc2ccc3c(c2)OCO3)CC1	-0.7%	-16.4%	-11.9%	-2.1%	-4.9%	-2.0%
Cc1ccc(S(=O)(=O)c2c(O)cc(C)c(NS(=O)(=O)c3ccc(Br)cc3)c2C)cc1	.	-37.6%	?	.	.	.
COc1ccc(N(C)C(=O)Cn2cc(S(=O)(=O)N3CCN(c4ccccc4F)CC3)c3ccccc3c2=O)c(OC)c1	.	-3.1%	4.5%	.	.	.
COc1cc(Cl)c(C)cc1Nc1c2c(nc3ccccc13)CCC2	.	-40.3%	.	.	.	.
O=C(Nc1ccc2nc(-c3ccc(Br)o3)[nH]c2c1)c1cccs1	23.3%	-13.3%	4.26µM*	-0.2%	-1.4%	-3.8%
O=C(NCc1cccs1)Nc1cccs1	12.3%	1.8%	?	11.1%	-0.2%	-6.5%
Cc1ccc(NC(=O)c2ccccc2NC(=O)c2cccs2)cc1	4.2%	.	?	-8.5%	3.6%	.
CC(=O)c1cccc(NC(=O)C2CCCN(c3nnc(-n4cccc4)s3)C2)c1 (stereo unspecified)	.	.	-18.7%	.	.	.
CC#CCN1c2ccccc2[C@]23C[C@@H](C(=O)OC)N(C(=O)CC(C)C)C2=NC(C(=O)OC)=C(C(=O)OC)[C@H]13	.	1.1%[9.22 µM]	.	.	.	-1.6%[7.66 µM]
